PubChem BioAssay (NCATS)
Records with an inconclusive call do not appear. Activity calls are given as the source filed them. Calls come from the whole dose curve; as a rule, active = well fitted cell-killing curve with a large enough effect; inconclusive = small, poorly fitted or top-dose-only effect, or effect the other way; inactive = no such curve, though single readings can be large or run the other way.

What was measured:
[1] = Quantitative High-Throughput drug screen in 47 multiple myeloma cell lines against the NCATS MIPE library collection: MM1S_ATCC cell viability assay (AID 1918980); note: nearly all actives have a fitted effect of over 45% in size
How it was run: (§1)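 Inhibition of viability over 48 h was scored by ATP content (CellTiter-Glo) in 500-cell wells. Zero and full viability were defined by media-only and DMSO-only wells.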

[2] = Quantitative High-Throughput drug screen in 47 multiple myeloma cell lines against the NCATS MIPE library collection: MM1R_ATCC cell viability assay (AID 1918981); note: nearly all actives have a fitted effect of over 35% in size
How it was run: as §1

[3] = Quantitative High-Throughput drug screen in 47 multiple myeloma cell lines against the NCATS MIPE library collection: KMS28PE_JCRB cell viability assay (AID 1918983); note: nearly all actives have a fitted effect of over 35% in size
How it was run: as §1

[4] = Quantitative High-Throughput drug screen in 47 multiple myeloma cell lines against the NCATS MIPE library collection: L363_DSMZ cell viability assay (AID 1918984); note: nearly all actives have a fitted effect of over 40% in size
How it was run: as §1

[5] = Quantitative High-Throughput drug screen in 47 multiple myeloma cell lines against the NCATS MIPE library collection: KMS34_JCRB cell viability assay (AID 1918985); note: nearly all actives have a fitted effect of over 40% in size
How it was run: as §1

[6] = Quantitative High-Throughput drug screen in 47 multiple myeloma cell lines against the NCATS MIPE library collection: OCIMY7_PLB cell viability assay (AID 1918987); conditions: OCI-MY7 myeloma viability, CellTiter-Glo ATP, 48 h; viability (% of DMSO): at 45.8 µM (top of the series); note: nearly all actives have a fitted effect of over 65% in size
How it was run: as §1

[7] = Quantitative High-Throughput drug screen in 47 multiple myeloma cell lines against the NCATS MIPE library collection: OCIMY5_PLB cell viability assay (AID 1918988); note: nearly all actives have a fitted effect of over 65% in size
How it was run: as §1

[8] = Quantitative High-Throughput drug screen in 47 multiple myeloma cell lines against the NCATS MIPE library collection: OPM1_PLB cell viability assay (AID 1918989); note: nearly all actives have a fitted effect of over 40% in size
How it was run: as §1

[9] = Quantitative High-Throughput drug screen in 47 multiple myeloma cell lines against the NCATS MIPE library collection: SKMM1_PLB cell viability assay (AID 1919863); conditions: SKMM1 myeloma viability, CellTiter-Glo ATP, 48 h; viability: active compounds read low; note: nearly all actives have a fitted effect of over 35% in size
How it was run: as §1

[10] = Quantitative High-Throughput drug screen in 47 multiple myeloma cell lines against the NCATS MIPE library collection: U266_ATCC cell viability assay (AID 1919864); note: nearly all actives have a fitted effect of over 35% in size
How it was run: as §1

[11] = Quantitative High-Throughput drug screen in 47 multiple myeloma cell lines against the NCATS MIPE library collection: XG6_PLB cell viability assay (AID 1919865); note: nearly all actives have a fitted effect of over 40% in size
How it was run: as §1

[12] = Quantitative High-Throughput drug screen in 47 multiple myeloma cell lines against the NCATS MIPE library collection: XG1_PLB cell viability assay (AID 1919866); note: nearly all actives have a fitted effect of over 35% in size
How it was run: as §1

[13] = Quantitative High-Throughput drug screen in 47 multiple myeloma cell lines against the NCATS MIPE library collection: VP6_DJ cell viability assay (AID 1919867); note: nearly all actives have a fitted effect of over 40% in size
How it was run: as §1

[14] = Quantitative High-Throughput drug screen in 47 multiple myeloma cell lines against the NCATS MIPE library collection: UTMC2_PLB cell viability assay (AID 1919868); conditions: CellTiter-Glo ATP luminescence, 48 h; viability (% of DMSO control): at 45.8 µM (top of the series); note: nearly all actives have a fitted effect of over 55% in size
How it was run: as §1

[15] = Quantitative High-Throughput drug screen in 47 multiple myeloma cell lines against the NCATS MIPE library collection: PE2_PLB cell viability assay (AID 1919869); note: nearly all actives have a fitted effect of over 35% in size
How it was run: as §1

[16] = Quantitative High-Throughput drug screen in 47 multiple myeloma cell lines against the NCATS MIPE library collection: PCM6_Riken cell viability assay (AID 1919870); note: nearly all actives have a fitted effect of over 30% in size
How it was run: as §1

[17] = Quantitative High-Throughput drug screen in 47 multiple myeloma cell lines against the NCATS MIPE library collection: RPMI8226_ATCC cell viability assay (AID 1919871); note: nearly all actives have a fitted effect of over 30% in size
How it was run: as §1

[18] = Quantitative High-Throughput drug screen in 47 multiple myeloma cell lines against the NCATS MIPE library collection: LP1_DSMZ cell viability assay (AID 1918982); note: nearly all actives have a fitted effect of over 35% in size
How it was run: as §1

[19] = Quantitative High-Throughput drug screen in 47 multiple myeloma cell lines against the NCATS MIPE library collection: OPM2_DSMZ cell viability assay (AID 1919872); note: nearly all actives have a fitted effect of over 30% in size
How it was run: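 We plated 500 myeloma cells per well, pinned in MIPE 4.0 compounds, and incubated for 48 hours at 37C. ATP was then quantified with CellTiter-Glo, with DMSO and media-only wells defining 100% and 0%.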

[20] = Quantitative High-Throughput drug screen in 47 multiple myeloma cell lines against the NCATS MIPE library collection: OCIMY1_PLB cell viability assay (AID 1918979); note: nearly all actives have a fitted effect of over 35% in size
How it was run: as §1
Potency is the fitted concentration of half-maximal effect.

CC(C)N1[N]C(=C2C=c3cc(O)ccc3=N2)c2c(N)ncnc21
active: Potency [1] 469 nM | Potency [2] 418 nM | Potency [3] 209 nM | Potency [4] 59 nM | Potency [5] 296 nM | Potency [6] 743 nM | Potency [7] 1180 nM | Potency [8] 296 nM | Potency [9] 118 nM | Potency [10] 4180 nM | Potency [11] 296 nM | Potency [12] 93.5 nM | Potency [13] 264 nM | Potency [14] 187 nM | Potency [15] 148 nM | Potency [16] 1180 nM | Potency [17] 41.8 nM

CCOC(=O)N1CCN([N+]([O-])=NOc2ccc([N+](=O)[O-])cc2C#N)CC1
active: Potency [1] 1320 nM | Potency [2] 1320 nM | Potency [18] 2640 nM | Potency [3] 1180 nM | Potency [4] 590 nM | Potency [5] 526 nM | Potency [7] 833 nM | Potency [8] 418 nM | Potency [10] 833 nM | Potency [12] 372 nM | Potency [14] 526 nM | Potency [15] 743 nM | Potency [16] 469 nM | Potency [17] 1050 nM | Potency [19] 935 nM

CON=C(C(=O)N[C@@H]1C(=O)N2C(C(=O)O)=C(CSC(=O)c3ccco3)CS[C@H]12)c1csc(N)n1
inactive: Potency [20] | Potency [18] | Potency [3] | Potency [6] | Potency [8] | viability [9] 134% | Potency [12] | Potency [13] | Potency [15] | Potency [19]

COc1ccc(S(=O)(=O)Nc2cccnc2Nc2ccc(O)cc2)cc1
inactive: Potency [4]
active: Potency [1] 209 nM | Potency [2] 105 nM | Potency [18] 148 nM | Potency [3] 105 nM | Potency [5] 46.9 nM | Potency [7] 37.2 nM | Potency [8] 235 nM | Potency [9] 37.2 nM | Potency [10] 1050 nM | Potency [12] 16.6 nM | Potency [13] 187 nM | Potency [15] 148 nM | Potency [16] 235 nM | Potency [17] 526 nM | Potency [19] 118 nM

c1ccc(CNc2nc(NCc3ccccc3)c3ccccc3n2)cc1
active: Potency [1] 8330 nM | Potency [2] 26400 nM | Potency [18] 23500 nM | Potency [3] 23500 nM | Potency [4] 5260 nM | Potency [5] 20900 nM | Potency [6] 4690 nM | Potency [7] 20900 nM | Potency [8] 7430 nM | Potency [9] 29600 nM | Potency [10] 14800 nM | Potency [11] 8330 nM | Potency [12] 7430 nM | Potency [13] 8330 nM | Potency [15] 11800 nM | Potency [16] 8330 nM

CC(C)c1cnn2c(NCc3ccccc3)cc(NCCCCCCN)nc12
active: Potency [1] 3320 nM | Potency [2] 20900 nM | Potency [18] 18700 nM | Potency [3] 14800 nM | Potency [4] 14800 nM | Potency [5] 18700 nM | Potency [7] 6620 nM | Potency [8] 18700 nM | Potency [10] 2640 nM | Potency [11] 332 nM | Potency [12] 935 nM | Potency [13] 11800 nM | Potency [15] 26400 nM | Potency [16] 13200 nM

CC[C@H](CC[C@@H](C)[C@H]1CC[C@H]2[C@@H]3CC=C4C[C@@H](O)CC[C@]4(C)[C@@H]3CC[C@]12C)C(C)C
inactive: Potency [20] | Potency [18] | Potency [3] | Potency [7] | Potency [8] | viability [9] 106% | Potency [10] | Potency [11] | Potency [12] | Potency [15] | Potency [16] | Potency [17] | Potency [19]

CN(C)CC(=O)N1CCC(c2ccc(NC(=O)c3ncc(C#N)[nH]3)c(C3=CCCCC3)c2)CC1
inactive: Potency [18] | Potency [5] | viability [9] 127% | Potency [17] | Potency [19]
active: Potency [1] 2350 nM | Potency [2] 8330 nM | Potency [6] 9350 nM | Potency [7] 26400 nM | Potency [8] 20900 nM | Potency [10] 8330 nM | Potency [11] 18700 nM | Potency [12] 16600 nM | Potency [13] 23500 nM | Potency [14] 18700 nM | Potency [15] 20900 nM | Potency [16] 14800 nM

Nc1nc2c(c(=O)[nH]1)N(C=O)[C@H](CNc1ccc(C(=O)N[C@@H](CCC(=O)O)C(=O)O)cc1)CN2
inactive: Potency [20] | Potency [5] | Potency [7] | Potency [8] | Potency [11] | Potency [12] | Potency [13] | Potency [15] | Potency [16] | Potency [17] | Potency [19]

Cc1cc(-c2nnc3n2CCCCC3)c(C)n1-c1ccccc1
inactive: Potency [18] | Potency [3] | Potency [8] | Potency [10] | Potency [12] | Potency [13] | Potency [14] | Potency [15] | Potency [19]
active: Potency [20] 1.2 nM | Potency [7] 23500 nM

O=C(C=CC=Cc1ccc2c(c1)OCO2)N1CCCCC1
active: Potency [13] 2640 nM | Potency [17] 3720 nM
inactive: Potency [20] | Potency [18] | Potency [3] | Potency [5] | Potency [6] | Potency [8] | Potency [10] | Potency [14] | Potency [15] | Potency [16] | Potency [19]
